Data as given in PubChem BioAssay (NCI).
About 79,000 compounds went through this panel and 15% of them were active in at least one assay; those are over-represented in the sample as a whole. The source made the active and inactive calls. Cut-off read from the data, not from the text of the source: active = growth inhibition above about 70%; inactive = the rest. Where a SMILES comes first, the peptide text is derived from it. Bridges are numbered along the chain shown (N, C = ends). The star is where a group is joined. Cbz = O=C(OCc1ccccc1)*; OBn = c1ccc(CO*)cc1

Key:
[1] = NCI Yeast Anticancer Drug Screen. Data for the rad50 strain (AID 155);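 note: 0% = growth of vehicle-only cultures of the same strain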; conditions: S. cerevisiae rad50 strain growth inhibition; at 50.0 µM; active compounds read high
How it was run: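 Yeast carrying a defined DNA repair defect were exposed to test compounds, and growth was compared with vehicle-treated controls to give percent inhibition.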

[2] = NCI Yeast Anticancer Drug Screen. Data for the mec2-1 strain (AID 157); conditions: S. cerevisiae mec2-1 strain, at 50.0 µM, active compounds read high
How it was run: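 Readout is yeast growth inhibition, normalised to vehicle-treated controls, in the mec2-1 strain exposed to compound.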

[3] = NCI Yeast Anticancer Drug Screen. Data for the sgs1 mgt1 strain (AID 161);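 note: 0% = growth of cultures given vehicle only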; conditions: S. cerevisiae sgs1 mgt1 strain, at 50.0 µM, active compounds read high
How it was run: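 Percent growth inhibition was derived by comparing compound-exposed mutant yeast with vehicle-exposed cultures. The strain carries alterations in DNA damage repair.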

[4] = NCI Yeast Anticancer Drug Screen. Data for the cln2 rad14 strain (AID 165);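 note: 0% = growth equal to vehicle treated cultures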; conditions: S. cerevisiae cln2 rad14 strain, at 50.0 µM, active compounds read high
How it was run: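 Relative to vehicle controls, growth inhibition of compound-treated cln2 rad14 yeast was recorded.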

[5] = NCI Yeast Anticancer Drug Screen. Data for the bub3 strain (AID 167); conditions: S. cerevisiae bub3 mutant strain, at 50.0 µM, active compounds read high
How it was run: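 Compounds were applied to a genetically altered yeast strain carrying a cell-cycle control defect. Growth inhibition was scored against vehicle-treated controls.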

[6] = NCI Yeast Anticancer Drug Screen. Data for the mlh1 rad18 strain (AID 175); conditions: S. cerevisiae mlh1 rad18 strain growth inhibition; at 50.0 µM; active compounds read high
How it was run: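 Test agents were incubated with a yeast strain of defined genotype (DNA damage repair defect). Inhibition of growth was derived by comparison with vehicle-exposed cultures.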

Measured: growth inhibition

COc1ccc2nc(C)cc(N/N=C/c3cccc(C)n3)c2c1
inactive: [1] 3.95% | [2] -19.2% | [3] -1.55% | [4] -0.8% | [5] -29.8% | [6] -22.1%

Cc1cc2nc(Cl)n(C3OC(CO)C(O)C3O)c2cc1C (stereo not given)
inactive: [1] 16.6% | [2] -7.15% | [3] 0.15% | [4] 4.8% | [5] -1% | [6] 12.8%

O=C(O)C1Nc2ccccc2NC1=O (stereo not given)
inactive: [1] 3.55% | [2] -3.15% | [3] -5.5% | [4] -47% | [5] -4.35% | [6] 3.3%

CC(=O)Nc1ccc(S(=O)(=O)c2ccc(NC(C)=O)s2)s1
inactive: [1] -6.05% | [2] -1.3% | [3] -4.1% | [4] -15.4% | [5] -15.3% | [6] -18.9%

C(=C(c1ccccc1)c1ccccc1)=C(c1ccccc1)c1ccccc1
inactive: [1] 30.8% | [2] 12.9% | [3] 24.6% | [4] -15.4% | [5] 4.95% | [6] 32%

CCOC(=O)N(C)N=NCCCl
inactive: [1] 15.2% | [2] 2.2% | [3] -5.05% | [4] -26.9% | [5] 8.2% | [6] -4.9%

CC1CN=C(N(Cc2ccccc2)C(=O)Nc2ccc(Cl)c(Cl)c2)S1 (stereo not given)
inactive: [1] -4.25% | [2] 27.9% | [3] -0.35% | [4] 26.7% | [5] -0.65% | [6] 0.35%

Cc1ccc(C2(O)c3ccccc3N=NN2C)cc1 (stereo not given)
inactive: [1] 2.6% | [2] 0.5% | [3] 4% | [4] -16.8% | [5] 14% | [6] 9.75%

COc1cc(-c2cc(=O)c3cc4c(=O)cc(-c5cc(OC)c(OC)c(OC)c5)oc4cc3o2)cc(OC)c1OC
inactive: [1] -11.2% | [2] 1.25% | [3] 11.2% | [4] -75% | [5] -7.7% | [6] -5%

O=C(NC(=S)c1ccco1)NS(=O)(=O)c1ccc(Cl)cc1
inactive: [1] 8.35% | [2] 7.05% | [3] 12.2% | [4] 16.2% | [5] 20.4% | [6] 29.4%

O=CC1=CCC2c3[nH]c4ccccc4c3CCN2C1 (stereo not given)
inactive: [1] 24.9% | [2] 20.5% | [3] 25.7% | [4] 27.2% | [5] 28.2% | [6] 19.8%

CCN(CC)c1ccc2c(C)cc(=O)oc2c1
inactive: [1] 6.35% | [2] -10.6% | [3] 6.35% | [4] 3.8% | [5] 12.9% | [6] 0.9%

COc1ccc(Cl)cc1Cl
inactive: [1] 6.8% | [2] -6.45% | [3] -98% | [4] 14.2% | [5] 14.1% | [6] 26.6%

O=C1Cc2ccccc2CCc2ccccc21
inactive: [1] 13.2% | [2] -13.3% | [3] 6.5% | [4] 22.8% | [5] -13.8% | [6] 24%

COc1cccc(N2C(=O)[C@H]3[C@H]4CC(C(C)(C)C)CC[C@H]4c4c([nH]c5ccccc45)[C@H]3C2=O)c1 (stereo not given in full)
inactive: [1] 1.65% | [2] -18.9% | [3] 8.25% | [4] 31.7% | [5] -9.4% | [6] -2.4%

c1ccc2cc(N=NNc3ccc4ccccc4c3)ccc2c1
inactive: [1] 63.6% | [2] -4.1% | [3] 27.9% | [4] -30.6% | [5] 47.5%
active: [6] 74%

O=[N+]([O-])c1ccc(P(=O)(Nc2ccc(Cl)cc2)Nc2ccc(Cl)cc2)cc1
active: [1] 95.7% | [2] 96.8% | [3] 95.1% | [4] 91.8% | [5] 94.8% | [6] 97.1%

CC(=O)OCCC(C)Nc1ccnc2cc(Cl)ccc12 (stereo not given)
inactive: [1] -11.7% | [2] -7.45% | [3] 6.35% | [4] 13.2% | [5] -3.75% | [6] 12.2%

Nc1ccccc1SC1CC(=O)N(c2cccc(Cl)c2)C1=O (stereo not given)
inactive: [1] -10.6% | [2] -25.4% | [3] -4.7% | [4] -7.3% | [5] -1.05% | [6] -25.1%

CCCCCC1OCC(C)(C)CO1
inactive: [1] 3.95% | [2] -2.05% | [3] -5.45% | [4] -9.3% | [5] -3.05% | [6] -9.6%

[O-][n+]1c2ccc(Cl)cc2nc2ccc(Cl)cc21
inactive: [1] -9.35% | [2] -10.9% | [3] -8.25% | [4] -27.4% | [5] 1.45% | [6] -4.6%

CC(C)[C@@H]1NC(=O)[C@@H]2N=C(O[C@H]2C)[C@H](C(C)C)NC(=O)C2N=C1O[C@H]2C
inactive: [1] 11% | [2] 4.75% | [3] 2.15% | [4] 9.45% | [5] 10.3% | [6] -34.1%

N#CCCCCCCCCCC#N
inactive: [1] -18.9% | [2] -36% | [3] -47.4% | [4] 25.9% | [5] -52.5% | [6] 11.4%

CCCCCCCCCC/C=C/C=O
inactive: [1] 57.6% | [2] 43.5% | [3] 53.8% | [4] 18.7% | [5] 43.6% | [6] 8.9%

CCSCCC(C)(N)C(=O)O (stereo not given)
inactive: [1] -7.35% | [2] -8.85% | [3] -12.3% | [4] -38.7% | [5] 2.3% | [6] -3.7%

N#Cc1sc2c(c1O)c(=O)n(-c1ccccc1)c(=S)n2-c1ccccc1
inactive: [1] -40.9% | [2] -36.9% | [3] -37.3% | [4] -23.1% | [5] -54.9% | [6] -47.8%

COc1cccc(NC(=O)/C(CS(=O)(=O)CCC(C(C)=O)C(C)=O)=N\NC(C)(C)C)c1
inactive: [1] 11.7% | [2] 0.7% | [3] -20.8% | [4] -21.9% | [5] 1.3% | [6] 7.1%

C/C(=N/S(=O)(=O)c1ccc(C)c(C)c1)OC(C)C
inactive: [1] 2.6% | [2] 6.9% | [3] 7.95% | [4] -55.1% | [5] 13.1% | [6] -1.2%

CN(C)CCC(O)(c1ccccc1)C(O)(CCN(C)C)c1ccccc1 (stereo not given)
inactive: [1] -3.15% | [2] -14.8% | [3] -8.45% | [4] -8.85% | [5] -13.8% | [6] -16.4%

CN1C(=O)N(c2nc3ccccc3[nH]2)C(C)(C)C1=O
inactive: [1] 5.25% | [2] 1.9% | [3] -23.8% | [4] -6.4% | [5] 6.35% | [6] 18.6%

C/C(=N\N(C)/C=N/S(C)(=O)=O)c1ccccc1
active: [4] 74.5%
inactive: [1] 7.85% | [2] 9.5% | [3] 24.5% | [5] -2.9% | [6] -3.25%

COc1ccccc1/C=C/C(=O)N1CCC2(CC1)C(=O)N(C)CN2c1ccccc1
inactive: [1] -16% | [2] 8.45% | [3] -17.3% | [4] -15.1% | [5] -0.35% | [6] -2.4%

COc1ccc(CCN=C2OCc3ccccc32)cc1OC
inactive: [1] 36.1% | [2] -49.6% | [3] -42.6% | [4] -18.6% | [5] -21.5% | [6] -50.7%

CC(=O)CCCS(=O)(=O)c1ccccc1
inactive: [1] -1.5% | [2] 14.9% | [3] 0.9% | [4] -12.7% | [5] -3.8% | [6] 5.2%

CC(C)(C)c1ccc2c(c1)C(O)(C#Cc1ccccc1)c1ccccc1C2(O)C#Cc1ccccc1 (stereo not given)
inactive: [1] 11.6% | [2] -7.5% | [3] 1.5% | [4] 9.35% | [5] 0.05% | [6] 14.1%

CCOC(=O)c1cnc2cc(C)cc(C)c2c1Nc1ccc2c(c1)OCO2
inactive: [1] -8.15% | [2] -4.65% | [3] -12.3% | [4] -36% | [5] 5.45% | [6] -2.9%

CCOC(=O)/C(=N\O)C(C)(C)c1ccnc2ccccc12
inactive: [1] -4% | [2] 0.6% | [3] -10.9% | [4] 4.05% | [5] -5% | [6] 4.7%

CN(C)CCOC(=O)Nc1ccccc1C(F)(F)F
inactive: [1] 16.1% | [2] -8.1% | [3] 17.1% | [4] 21.8% | [5] 19.8% | [6] 12.2%

O=C(O)c1cc(-c2ccccc2)nc2cc(Cl)ccc12
inactive: [1] 29.9% | [2] 12.8% | [3] 19.1% | [4] -9.35% | [5] 24.4% | [6] 25.6%

COC(=O)C1CCC(=O)NCCCCC(NC(=O)C(CC(=O)OCc2ccccc2)NC(=O)OCc2ccccc2)C(=O)N1 (stereo not drawn) (Cbz-Asp(OBn)-Lys-Glu-OMe; lactam 2-3; configuration not given here)
inactive: [1] -2% | [2] 3.95% | [3] 23.3% | [4] 11.8% | [5] 28.4% | [6] -23.7%
